The source of these data is PubChem BioAssay.

The term inhibition denotes the drop in the measured response relative to a control, in per cent.

Calls of active or inactive are those of the source.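 Rule for the calls, unless noted: active = visual image review flags a hit and inhibition of aggregation exceeds 20%; inconclusive = visual hit but inhibition at or below 20%; inactive = no hit on visual image review.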

Assay [1] in a line: inhibitors of TNFa-induced NFkB p65 translocation, primary screen, imaging, HUVEC, MLSMR starter and 10KST1 sets (AID 438;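 active = inhibition above 20% together with a positive visual image hit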;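 note: compound added about 3h40 before a 20 min TNFalpha stimulation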;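 for inhibition: signal is the nuclear over cytoplasmic p65 intensity ratio per well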). The following applies: HUVEC TNFa-induced p65 nuclear translocation; cell count: measured here: nuclei count (cytotoxicity indicator), at 2.08 µM; inhibition: at 2 µM, stronger effect = higher value, 0% TNFa-plus-vehicle, 100% no-TNFa wells.
Assay [2] in a line: inhibitors of mutant huntingtin aggregation, primary screen, imaging, exon1htt(103Q)mCFP cells, high-content imaging (AID 483).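 For nuclei count: percent of the per-plate median nuclei count of sample wells.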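 Note: compound exposure lasted 3 days before fixation.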 The following applies: exon1htt(103Q)mCFP cell line, aggregate imaging, at 2 µM; inhibition of aggregation: stronger effect = higher value; nuclei count: measured here: cell count, toxicity.
The nature of assay [3]: inhibitors of E-selectin induction by TNFa, primary screen, imaging, HUVEC, immunofluorescence, MLSMR starter and 10KST1 sets (AID 487;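 active = visually confirmed hit in the image check and inhibition above 20%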;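 for inhibition: signal is fraction of cell area covered by stained E-selectin grains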;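 for nuclei count: 100% = median nuclei count of all wells on the same plate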). The following applies: HUVEC TNFalpha-induced E-selectin immunofluorescence imaging, at 2 µM; inhibition: stronger effect = higher value; nuclei count: measured here: cell number, toxicity.
Assay [4] concerns the target Voltage-gated potassium channel subunit beta-2 (Rattus norvegicus) (UniProt P62483). The experiment in a line: KvBeta enzyme negative modulators, primary screen, biochemical, NADPH fluorescence (AID 622;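 active = fluorescence slope higher than the sample average by over 3 SD, cut at about -0.22 in these data, passing the limit was not always enough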;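 note: slope of raw intensity against log time taken from 70 to 1610 s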). The following applies: recombinant KvBeta, 4-cyanobenzaldehyde reduction, at 10 µM, stronger effect = higher value.
The target is the same in assay [5]. The experiment in a line: KvBeta positive modulators, primary screen, biochemical, NADPH fluorescence (AID 623;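 active = NADPH fluorescence slope more negative than the mean of all samples by about 3 SD, 99.7% confidence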;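 note: fluorescence intensity change per second fitted from 20 to 320 s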). The following applies: Recombinant KvBeta, NADPH fluorescence decrease slope, 10 min; at 10 µM; stronger effect = lower value.
Assay [6] concerns the target Alpha-2C adrenergic receptor (Homo sapiens) (UniProt P18825). As to the kind of experiment: modulators of alpha2C/GIRK thallium flux, primary screen, cell-based, HEK293 alpha2C/GIRK1/2 (AID 624;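 active = fluorescence slope after compound addition differing from the mean of all screened samples at 99.7% confidence, in either direction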;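 note: slope of fluorescence ratio to pre-addition baseline per second over 15 to 24 s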). The following applies: thallium flux BTC fluorescence, at 10 µM, actives lie on both sides.
Assay [7] in a line: inhibitors of Sendai virus-induced IRF3 signaling, primary screen, TLR/RLR signaling modifier project, cell-based, Sendai virus stimulus, luciferase, 10K MLSCN set (AID 602276;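 active = inhibition at or above 50% at 10 µM; inactive = inhibition below 50%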;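 note: firefly luciferase from ISG56 promoter only with Renilla not read in this screen; 0% = Sendai virus plus DMSO and 100% = medium plus DMSO without virus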). The following applies: HEK293 RL24 IRF3 luciferase reporter, at 10 µM, stronger effect = higher value. (In general: A reporter such as luciferase makes a cellular process visible.)
Assay [8] in a line: inhibitors of poly I:C-induced TLR3 signaling, primary screen, cell-based, poly I:C stimulus, luciferase, 10K MLSCN set (AID 602277;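 active = inhibition of the reporter signal at or above 50%; inactive = inhibition below 50%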). The following applies: HEK293-TLR3 RL24 IRF3 luciferase reporter, at 10 µM, stronger effect = higher value.

Sequence of Voltage-gated potassium channel subunit beta-2 (Rattus norvegicus) (P62483 whole entry, looked up): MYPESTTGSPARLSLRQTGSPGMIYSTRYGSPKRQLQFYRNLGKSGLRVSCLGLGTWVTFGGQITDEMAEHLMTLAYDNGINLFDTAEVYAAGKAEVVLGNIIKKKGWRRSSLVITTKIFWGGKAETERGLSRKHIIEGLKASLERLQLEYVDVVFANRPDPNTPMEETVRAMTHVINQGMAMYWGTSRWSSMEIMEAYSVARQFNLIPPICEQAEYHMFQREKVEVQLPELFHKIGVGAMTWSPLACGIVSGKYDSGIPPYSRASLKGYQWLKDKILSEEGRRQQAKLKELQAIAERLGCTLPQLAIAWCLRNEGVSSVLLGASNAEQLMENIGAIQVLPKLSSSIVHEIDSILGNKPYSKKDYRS
Sequence of Alpha-2C adrenergic receptor (Homo sapiens) (P18825 whole entry, looked up): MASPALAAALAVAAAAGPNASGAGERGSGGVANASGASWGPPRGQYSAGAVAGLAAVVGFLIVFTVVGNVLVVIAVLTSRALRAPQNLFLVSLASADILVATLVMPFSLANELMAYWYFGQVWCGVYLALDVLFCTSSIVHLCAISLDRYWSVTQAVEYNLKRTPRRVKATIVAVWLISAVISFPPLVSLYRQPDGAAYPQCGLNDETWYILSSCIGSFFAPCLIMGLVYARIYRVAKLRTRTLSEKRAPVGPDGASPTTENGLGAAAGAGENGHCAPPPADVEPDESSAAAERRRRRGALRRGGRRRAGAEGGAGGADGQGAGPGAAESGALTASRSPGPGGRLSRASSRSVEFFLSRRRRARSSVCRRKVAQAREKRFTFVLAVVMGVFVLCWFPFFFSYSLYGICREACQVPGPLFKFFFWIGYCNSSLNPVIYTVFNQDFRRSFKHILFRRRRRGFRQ

Take `CCN(CC)S(=O)(=O)c1ccc2oc(C(=O)N3CCOCC3)c(C)c2c1`: the cell count in assay [1] was determined as 638. Also, the inhibition in assay [1] was -12% (inactive); in assay [3] it was -96.2% (inactive); in assay [7], -1.83% (inactive); in assay [8] it was 2.02% (inactive). Also, the inhibition of aggregation in assay [2] is 5.2% (inactive). For the same molecule, the nuclei count in assay [2] worked out at 107%; in assay [3], 92.5%. Besides, the fluorescence slope in assay [4] is -0.543 (inactive). The NADPH fluorescence slope in assay [5] is -2.8e-06 (inactive). In addition, in assay [6], the slope was 0.00418 (inactive).

In the case of `COC(=O)C(C)NC(=O)C12CC3CC(CC(C3)C1)C2` (stereo not drawn), the cell count in assay [1] was found to be 512. In addition, the inhibition was -5.8% (inactive) in assay [1], -31% (inactive) in assay [3], -0.739% (inactive) in assay [7] and 23% (inactive) in assay [8]. The inhibition of aggregation in assay [2] was 13.2% (inactive). In addition, the results for the nuclei count in assay [2] and in assay [3] were 103% and 124%, respectively. Further, in assay [4], the fluorescence slope is -0.321 (inactive). In assay [5], the NADPH fluorescence slope was -2.1e-05 (inactive). For the same molecule, in assay [6], the slope is 0.0064 (inactive).

On to `COC(=O)c1ccc(CSc2nnc(-c3ccncc3)o2)o1`, for which the cell count in assay [1] stood at 612. Besides, the inhibition in assay [1] is -2.2% (inactive); in assay [3], -31.9% (inactive); in assay [7], 12% (inactive); in assay [8], 13.9% (inactive). For the same molecule, the inhibition of aggregation in assay [2] is -8% (inactive). The values for the nuclei count in assay [2] and in assay [3] were 139% and 114%, respectively. Further, in assay [4], the fluorescence slope was -0.596 (inactive). The NADPH fluorescence slope in assay [5] was -3.4e-05 (inactive). For the same molecule, in assay [6], the slope is 0.00373 (inactive).

For the molecule `CC(=O)c1c(C)oc2ccc(NS(=O)(=O)c3ccc(O)c(C(=O)O)c3)cc12`, the cell count in assay [1] was 380. Also, the inhibition in assay [1] was 8.9% (inactive); in assay [3] it was -5.6% (inactive); in assay [7], 7.79% (inactive); in assay [8], 19.3% (inactive). Moreover, the inhibition of aggregation in assay [2] was -7.5% (inactive). The nuclei count was found to be 108% in assay [2] and 112% in assay [3]. For the same molecule, the fluorescence slope in assay [4] is -0.576 (inactive). For the same molecule, the NADPH fluorescence slope in assay [5] is -2.5e-05 (inactive). Further, the slope in assay [6] is 0.00663 (inactive).

Consider `CCOC(=O)C1(C)NC(c2ccc(OC)c(OC)c2)C2C(=O)N(CC)C(=O)C21` (stereo not drawn), for which, in assay [1], the cell count stood at 369. Besides, the inhibition in assay [1] is -8.4% (inactive); in assay [3] it was -211% (inactive); in assay [7] it was 1.25% (inactive); in assay [8] it was 14.3% (inactive). Further, the inhibition of aggregation in assay [2] was 29.1% (inactive). Also, the nuclei count is 105% in assay [2] and 182% in assay [3]. Further, the fluorescence slope in assay [4] was -0.598 (inactive). In addition, the NADPH fluorescence slope in assay [5] is -9.8e-06 (inactive). Also, the slope in assay [6] is 0.00547 (inactive).

Take `CCc1nnc(NC(=O)C2CC(=O)N(Cc3ccco3)C2)s1` (stereo not drawn): the cell count in assay [1] amounted to 428. For the same molecule, the inhibition in assay [1] was 7.3% (inactive); in assay [3], -0.2% (inactive); in assay [7], 13.8% (inactive); in assay [8] it was 22.1% (inactive). In addition, in assay [2], the inhibition of aggregation was -11.1% (inactive). In addition, the nuclei count in assay [2] stood at 104%; in assay [3], 106%. Moreover, in assay [4], the fluorescence slope is -0.507 (inactive). Moreover, the NADPH fluorescence slope in assay [5] was -6.1e-05 (inactive). Further, the slope in assay [6] is 0.00457 (inactive).

For `CC1CC(NC(=O)c2cnc3n(c2=O)CCS3)CC(C)(C)C1` (stereo not drawn), in assay [1], the cell count was 626. Moreover, the inhibition is -2.3% (inactive) in assay [1], -37.1% (inactive) in assay [3], 16.9% (inactive) in assay [7] and 38.3% (inactive) in assay [8]. Moreover, the inhibition of aggregation in assay [2] was -23.1% (inactive). Moreover, the results for the nuclei count in assay [2] and in assay [3] were 113% and 112%, respectively. Besides, in assay [4], the fluorescence slope is -0.56 (inactive). Further, the NADPH fluorescence slope in assay [5] was -4.4e-05 (inactive). In addition, in assay [6], the slope was 0.00953 (inactive).

As to `Cc1cc(C(=O)NCCCN2CCOCC2)n(-c2ccccc2)n1`, the cell count in assay [1] was 624. Besides, the inhibition in assay [1] is 3.3% (inactive); in assay [3] it was -29.6% (inactive); in assay [7], 9.1% (inactive); in assay [8] it was 24.9% (inactive). The inhibition of aggregation in assay [2] is -11.9% (inactive). Also, the nuclei count was 92.5% in assay [2] and 115% in assay [3]. For the same molecule, the fluorescence slope in assay [4] is -0.519 (inactive). The NADPH fluorescence slope in assay [5] was -2.1e-05 (inactive). Besides, the slope in assay [6] is 0.00682 (inactive).

For `Cc1cccc2c1nc(-c1ccccc1)n1cnnc21`, in assay [1], the cell count stood at 345. Also, the inhibition in assay [1] was -10.7% (inactive); in assay [3], -58% (inactive); in assay [7] it was -15.9% (inactive); in assay [8] it was -12.4% (inactive). In addition, in assay [2], the inhibition of aggregation was -2.7% (inactive). In addition, the nuclei count was 73% in assay [2] and 114% in assay [3]. For the same molecule, in assay [4], the fluorescence slope is -0.452 (inactive). For the same molecule, the NADPH fluorescence slope in assay [5] is -2.6e-08 (inactive). Also, in assay [6], the slope is 0.00423 (inactive).

Turning to `Cc1nc(NC2=NCN(CC3CCCO3)CN2)nc2ccccc12` (stereo not drawn), in assay [1], the cell count was determined as 346. The inhibition is -11.7% (inactive) in assay [1], 29% (inactive) in assay [3], 15.3% (inactive) in assay [7] and 28.6% (inactive) in assay [8]. Besides, the inhibition of aggregation in assay [2] was 28.4% (active). For the same molecule, the nuclei count is 84.3% in assay [2] and 98.5% in assay [3]. In addition, the fluorescence slope in assay [4] was -0.548 (inactive). For the same molecule, the NADPH fluorescence slope in assay [5] is -8.4e-06 (inactive). For the same molecule, in assay [6], the slope is 0.00499 (inactive).

Turning to `Cc1ccc(NC(=O)c2cc(-c3ccc(C)o3)nc3ccccc23)nc1`, the cell count in assay [1] stood at 414. The inhibition in assay [1] is 6.3% (inactive); in assay [3] it was 21.6% (inactive); in assay [7], -2.84% (inactive); in assay [8], -17% (inactive). In assay [2], the inhibition of aggregation is -7.9% (inactive). Moreover, the figures for the nuclei count in assay [2] and in assay [3] were 113% and 106%, respectively. Further, in assay [4], the fluorescence slope was -0.12 (active). Moreover, the NADPH fluorescence slope in assay [5] is 9.6e-06 (inactive). Besides, the slope in assay [6] was 0.00591 (inactive).

Take `CC(NC(=O)Cc1cccs1)c1ccc2c(c1)OCO2` (stereo not drawn): in assay [1], the cell count came out at 333. Further, the inhibition in assay [1] is 5.1% (inactive); in assay [3], -9.2% (inactive); in assay [7], 14.9% (inactive); in assay [8], 4.01% (inactive). For the same molecule, the inhibition of aggregation in assay [2] was -3.8% (inactive). Also, the nuclei count in assay [2] was determined as 104%; in assay [3], 109%. Further, the fluorescence slope in assay [4] is -0.609 (inactive). For the same molecule, the NADPH fluorescence slope in assay [5] was -2.4e-05 (inactive). The slope in assay [6] was 0.00364 (inactive).

For the molecule `CCc1c(C)c2c(C)nn(-c3ccccc3)c2[nH]c1=O`, in assay [1], the cell count amounted to 292. Further, the inhibition was -0.8% (inactive) in assay [1], -49.1% (inactive) in assay [3], 6.95% (inactive) in assay [7] and -0.265% (inactive) in assay [8]. For the same molecule, in assay [2], the inhibition of aggregation is 21.9% (inactive). Besides, the nuclei count in assay [2] came to 94.5%; in assay [3], 123%. Besides, the fluorescence slope in assay [4] is -0.409 (inactive). The NADPH fluorescence slope in assay [5] was -0.000123 (inactive). In assay [6], the slope was 0.00678 (inactive).
